The nature of test [1]: A CellTox Green Cytotoxicity Assay to monitor cytotoxicity in HEK293 cells - 40 hour (AID 1224871). Also: nearly all actives have a fitted effect of over 45% in size. Also: potency is read from the fitted curve at half-maximal effect. The essentials: (§1)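 Seeding of HEK293 cells together with cytotoxicity dye preceded a 5 h incubation at 37 C/5% CO2. Test compounds in DMSO were then added and fluorescence monitored across 40 h.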
Test [2] in a line: qHTS RealTime-Glo MT Cell Viability Assay in HEK293 cells - 16 hour (AID 1224872). Also: nearly all actives have a fitted effect of over 50% in size. Also: potency is read from the fitted curve at half-maximal effect. The gist of the method:
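Luminescence generated by NanoLuc from substrate produced by living HEK293 cells served as the viability signal. Each value reflects the reading at its stated time point during continuous 40 h compound exposure at 37 C.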
For orientation: Quantitative high-throughput screening tests each substance at several concentrations.

A short description of test [3]: qHTS RealTime-Glo MT Cell Viability Assay in HepG2 cells - 8 hour (AID 1224873). Also: nearly all actives have a fitted effect of over 55% in size. The gist of the method:
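Real-time viability: cells seeded at 600 per well together with NanoLuc and cell-permeant prosubstrate, compounds added after 5 h incubation. Luminescence tracked at 0, 8, 16, 24, 32 and 40 h of exposure.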

A short description of test [4]: qHTS RealTime-Glo MT Cell Viability Assay in HEK293 cells - 40 hour (AID 1224874). Also: nearly all actives have a fitted effect of over 50% in size. Also: potency is read from the fitted curve at half-maximal effect. The conditions noted are these: RealTime-Glo luminescence; max response: stronger effect = lower value. The gist of the method: (§2)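 Tox21 screen in HEK293 using RealTime-Glo MT chemistry, with cells and reagent co-dispensed. Luminescence proportional to viable cell number was captured at intervals during 40 h compound exposure at 37 C.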

Test [5] is described as follows: A CellTox Green Cytotoxicity Assay to monitor cytotoxicity in HEK293 cells - 24 hour (AID 1224875). Also: series mostly up to about 77 µM; nearly all actives have a fitted effect of over 45% in size. The gist of the method: as §1
Test [6] can be described thus: A CellTox Green Cytotoxicity Assay to monitor cytotoxicity in HepG2 cells - 16 hour (AID 1224876). Also: nearly all actives have a fitted effect of over 45% in size. The essentials:
(§3)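 Nonlytic assay: viable cells exclude the dye, so fluorescence scales with cell death. HepG2 at 600 cells/well, compounds added after 5 h, signal read across 40 h.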

A short description of test [7]: qHTS RealTime-Glo MT Cell Viability Assay in HepG2 cells - 32 hour (AID 1224877). Also: nearly all actives have a fitted effect of over 55% in size. Also: potency is read from the fitted curve at half-maximal effect. The gist of the method:
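Tox21 10K library screened in qHTS format on HepG2 cells carrying RealTime-Glo reagents. Compounds were added after a 5 h preincubation, and the luminescent signal from continuous culture was measured repeatedly during 40 h treatment.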

Test [8] can be described thus: A CellTox Green Cytotoxicity Assay to monitor cytotoxicity in HepG2 cells - 24 hour (AID 1224878). Also: nearly all actives have a fitted effect of over 45% in size. Also: potency is read from the fitted curve at half-maximal effect. The gist of the method:
as §3

Test [9] can be described thus: qHTS RealTime-Glo MT Cell Viability Assay in HEK293 cells - 0 hour (AID 1224880). The gist of the method: as §2
The nature of test [10]: A CellTox Green Cytotoxicity Assay to monitor cytotoxicity in HepG2 cells - 40 hour (AID 1224879). Also: nearly all actives have a fitted effect of over 40% in size. The gist of the method: as §3

Structures are written as SMILES. “And” between values parts separate entries of the source, which are not always exact repeats. Equal values may be shown once. Results filed as inconclusive are left out. The source holds several records for some structures; these can differ, active in one and inactive in another. The source made the active and inactive calls. Calls follow the shape of the dose curve; as a rule, active = well fitted curve in the direction sought with a large enough effect in the repeat runs; inconclusive = weak or mixed curves; inactive = no such curve, though single readings can be large; an effect the other way counts as inactive or inconclusive.
% is scaled to controls: 0 for no effect and ±100 for the full control effect.

As for `NC(=O)c1cnccn1`, the Potency result in [1], in test [2], in test [5], in [6], in test [7] and in [8] was “inactive” each time. Moreover, in [9], the Potency result was “inactive”. For the same molecule, in test [3], the molecule was classed as inactive. In test [4], the max response was -0.816% (inactive) and 11.3% (inactive) and 0.0586% (inactive).
For `CCCCOC(=O)CC(CC(=O)OCCCC)(OC(C)=O)C(=O)OCCCC`, the Potency result in test [1], in test [2], in test [5], in test [6], in test [7] and in test [8] was “inactive” throughout. For the same molecule, the Potency result in test [10] and in test [9] was “inactive” in each case. Moreover, the result in [3] was inactive. For the same molecule, in [4], the max response is -6.55% (inactive) and -23.8% (inactive) and -22.3% (inactive).
Take `c1ccc2[nH]ccc2c1`: the Potency in test [1] is 4.82 µM (active) and inactive; in [2] it was 2.15 µM (active) and inactive; in test [4] it was 2.15 µM (active); in test [7], 3.83 µM (active) and inactive; in test [8] it was 6.81 µM (active) and inactive. Besides, the outcome in test [3] was inactive. In addition, the max response in [4] is 8.38% (inactive) and -1.27% (inactive). In addition, in test [9], the Potency result was “inactive”.
For the molecule `O=C(O)/C=C\C(=O)O`, the Potency result in test [1], in test [2], in [5], in test [6], in [7] and in [8] was “inactive” throughout. For the same molecule, the Potency result in test [10] and in test [9] was “inactive” each time. In addition, the call in test [3] was inactive. Also, in [4], the max response was 3.82% (inactive) and 7.29% (inactive) and 0.357% (inactive).
Take `O=C(O)c1cccc([N+](=O)[O-])c1`: the Potency result in test [1], in [2], in test [5], in test [6], in test [7] and in [8] was “inactive” each time. The Potency result in test [10] and in test [9] was “inactive” each time. Also, in test [3], the molecule was called inactive. The max response in [4] was -2.27% (inactive) and 9.34% (inactive) and 3.61% (inactive).
As for `CNC[C@H](O)c1cccc(O)c1`, the Potency entry in test [1], in test [2], in [5], in test [6], in [7] and in test [8] was “inactive” in each case. Further, in test [9], the Potency result is “inactive”. Besides, the call in [3] was inactive. For the same molecule, in test [4], the max response was 8.72% (inactive) and 5.33% (inactive) and 3.68% (inactive).
In the case of `O=C(O)c1[nH]n(-c2ccc(S(=O)(=O)O)cc2)c(=O)c1N=Nc1ccc(S(=O)(=O)O)cc1`, the Potency result in test [1], in test [2], in test [5], in [6], in test [7] and in [8] was “inactive” each time. Also, the Potency entry in [9] was “inactive”. Moreover, in test [3], the result was inactive. For the same molecule, in test [4], the max response was -3.28% (inactive) and -13% (inactive) and 0.864% (inactive).
As to `Nc1ccn([C@H]2CC[C@@H](CO)O2)c(=O)n1`, the Potency result in test [1], in test [2], in test [5], in test [6], in test [7] and in [8] was “inactive” throughout. Further, the Potency entry in [10] and in [9] was “inactive” each time. Further, the call in [3] was inactive. Besides, the max response in [4] was 5.91% (inactive) and 4.06% (inactive) and 6.95% (inactive).
As to `COc1c2occc2cc2ccc(=O)oc12`, the Potency result in [1], in test [2], in test [5], in test [7], in test [8] and in [9] was “inactive” throughout. The outcome in test [3] was inactive. Moreover, in test [4], the Potency is 21.9 µM (active). For the same molecule, the max response in test [4] was -18.6% (inactive).
Turning to `CC(O)CN(CCN(CC(C)O)CC(C)O)CC(C)O` (centres undefined), the Potency entry in [1], in [2], in test [5], in test [7], in test [8] and in test [10] was “inactive” each time. Besides, the Potency entry in test [9] is “inactive”. In addition, the molecule was classed as inactive in test [3]. Further, in test [4], the max response was 2.34% (inactive) and 10.6% (inactive) and -2.16% (inactive).
With `CCCC(O)C(CC)CO` (centres undefined), the Potency result in test [1], in [2], in [5], in test [6], in test [7] and in test [8] was “inactive” in each case. For the same molecule, the Potency result in [10] and in test [9] was “inactive” each time. Besides, the call in test [3] was inactive. Besides, the max response in test [4] was 0.318% (inactive) and 1.14% (inactive) and 0.567% (inactive).
Regarding `CCCN(CCC)S(=O)(=O)c1ccc(C(=O)O)cc1`, the Potency result in [1], in test [2], in test [5], in [6], in [7] and in [8] was “inactive” in each case. Further, the Potency entry in test [10] and in test [9] was “inactive” each time. Also, the molecule was classed as inactive in [3]. The max response in test [4] is -6.3% (inactive) and -3.84% (inactive) and 10.6% (inactive).
As for `O=C(O)CCC(=O)O`, the Potency entry in test [1], in [2], in test [5], in [6], in test [7] and in [8] was “inactive” each time. The Potency result in test [9] is “inactive”. Besides, the call in test [3] was inactive. Moreover, the max response in test [4] is 9.17% (inactive) and -2.49% (inactive) and -2.75% (inactive).
On to `NC(N)=NC(=O)c1nc(Cl)c(N)nc1N`, for which the Potency result in [1], in test [2], in test [5], in test [6], in [7] and in [8] was “inactive” throughout. In test [9], the Potency entry is “inactive”. For the same molecule, in test [3], the result was inactive. For the same molecule, the max response in test [4] was -9.86% (inactive) and -7.01% (inactive) and -5.97% (inactive).
On to `CCC1(c2ccccc2)C(=O)NCNC1=O`, for which the Potency entry in [1], in test [2], in test [5], in test [7], in [8] and in test [10] was “inactive” throughout. For the same molecule, the Potency result in test [9] was “inactive”. For the same molecule, the outcome in [3] was inactive. Also, in [4], the max response was -6.46% (inactive) and 0.966% (inactive) and 0.298% (inactive).
`C1N2CN3CN1CN(C2)C3`: the Potency entry in [1], in test [2], in test [5], in test [6], in test [7] and in test [8] was “inactive” throughout. Besides, the Potency result in test [9] was “inactive”. Moreover, in test [3], the call was inactive. In addition, the max response in [4] was 5.73% (inactive) and 6.94% (inactive) and 0.249% (inactive).

The values above are taken from PubChem BioAssay (Tox21).
